Source: PubChem BioAssay
Activity calls are given as the source filed them. Unless noted, the rule behind the calls is not given here.

Key:
[1] = tested on: Wnt5a (protein binding on small-molecule microarray); experiment: Wnt5a binders on small-molecule microarray, primary screen, biophysical, 635/667 nm fluorescence (AID 1142); details: 635 nm fluorescence, higher = more signal;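 note: fluorescence read at 667 nm with signal to noise per printed feature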
[2] = cell viability in Huh7 cells, primary screen, cytotoxicity control for HCV replication inhibitor project, CellTiter-Glo luminescence, basal, 48 h (AID 1143); details: Huh7 HCV replicon, higher = more signal, called active from +8 up or from −8 down;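 note: Huh7 hepatoma cells carrying a hepatitis C replication reporter with no stimulus; test concentration not given here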
[3] = P. aeruginosa biofilm formation inhibitors, primary screen, PAO1 strain, BacTiter-Glo luminescence, LB-PBS (AID 1144); details: 12 h, higher = more signal
[4] = CREB reporter modulators without forskolin, primary screen, cell-based, PC12, CRE-LacZ reporter, unstimulated (AID 1145); details: no forskolin, luminescence, 4.5 h, higher = more signal, called active from +8 up or from −8 down
[5] = CREB reporter modulators under forskolin, primary screen, cell-based, PC12, CRE-LacZ reporter, forskolin-stimulated (AID 1146); details: luminescence, 4.5 h, higher = more signal, called active from +8 up or from −8 down;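 note: PC12 cells with 6xCRE LacZ reporter stimulated by forskolin 10 µM; beta-galactosidase reporter signal reflecting CREB driven transcription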
[6] = biological target: Streptavidin (Streptomyces avidinii) (UniProt P22629); experiment: streptavidin binders on small-molecule microarray, primary screen, artefact control for SMM compound annotation, biophysical, 635/667 nm fluorescence (AID 1147); details: streptavidin binding, higher = more signal;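 note: signal reflects streptavidin binding to arrayed compounds as a control protein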
[7] = small-molecule binders of probe aInhba, primary screen, biochemical, small-molecule microarray, 635/667 nm fluorescence (AID 1148); details: higher = more signal;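 note: score merges 667nm spot fluorescence with signal-to-noise for antibody binding to printed compounds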
Torsin-1A (Homo sapiens) [8] = biological target: Torsin-1A (Homo sapiens) (UniProt O14656); experiment: torsin A binders from cell lysate, primary screen, small-molecule microarray, wild-type, 635/667 nm (AID 1149); details: COS7 hTOR1A-WT lysate, 635 nm fluorescence, higher = more signal
Torsin-1A (Homo sapiens) [9] = biological target: Torsin-1A (Homo sapiens) (UniProt O14656); experiment: small-molecule binders of mutant TOR1A in lysate, primary screen, cell lysate, small-molecule microarray, COS7 lysate, 635/667 nm fluorescence (AID 1150); details: COS7 hTOR1A mutant lysate, 635 nm fluorescence, higher = more signal;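 note: score pools 667 nm emission and signal to noise measuring lysate protein binding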
[10] = tested on: Sonic hedgehog protein (Shh); experiment: small-molecule binders of Shh protein, primary screen, biochemical, small-molecule microarray, 635/667 nm fluorescence (AID 1151); details: small-molecule microarray binding, 635 nm fluorescence; higher = more signal;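 note: Shh protein binding to compounds spotted on small-molecule microarray slides; score combines spot fluorescence intensity with signal-to-noise across triplicate slides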

Sequence of Streptavidin (Streptomyces avidinii) (P22629 whole entry, looked up): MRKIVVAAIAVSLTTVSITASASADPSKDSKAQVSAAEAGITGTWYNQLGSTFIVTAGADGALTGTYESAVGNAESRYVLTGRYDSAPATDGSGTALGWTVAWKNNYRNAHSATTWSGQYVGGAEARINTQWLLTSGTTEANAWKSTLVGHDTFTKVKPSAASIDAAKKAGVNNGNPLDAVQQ
Sequence of Torsin-1A (Homo sapiens) (O14656 whole entry, looked up): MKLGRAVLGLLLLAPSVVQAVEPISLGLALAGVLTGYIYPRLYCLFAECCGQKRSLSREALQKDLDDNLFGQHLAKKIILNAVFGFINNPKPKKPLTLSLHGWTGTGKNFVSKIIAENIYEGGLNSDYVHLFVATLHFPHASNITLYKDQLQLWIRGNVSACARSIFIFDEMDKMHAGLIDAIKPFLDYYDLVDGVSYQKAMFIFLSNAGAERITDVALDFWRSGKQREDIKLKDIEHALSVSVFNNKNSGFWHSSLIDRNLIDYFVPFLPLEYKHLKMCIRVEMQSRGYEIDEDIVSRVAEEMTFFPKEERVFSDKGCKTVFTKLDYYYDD

SMILES	composite z-score [1]	z-score [2]	z-score [3]	z-score [4]	z-score [5]	composite z-score [6]	composite z-score [7]	composite z-score (Torsin-1A (Homo sapiens) [8])	composite z-score (Torsin-1A (Homo sapiens) [9])	composite z-score [10]
COC(=O)[C@]1(Cc2ccccc2CN=[N+]=[N-])N=C(c2ccc(OCCCO)cc2)O[C@@H]1c1ccccc1N=[N+]=[N-]	0.786	-5.02 (inactive)	-0.332 (inactive)	3.72 (inactive)	0.335 (inactive)	-0.174	0.0082	-0.0005	-0.147	0.336
CCOC(=O)C[C@H]1[C@H](OC(=O)c2cc3ccccc3oc2=O)[C@@H](NC(=O)Cc2ccc(OC)cc2)c2cc(OCCCO)ccc2N1C(=O)Cc1ccc(OC)cc1	0.0746	-1.5 (inactive)	-0.783 (inactive)	-0.0558 (inactive)	-1.59 (inactive)	0.55	-0.185	0.332	0.839	1.27
C=C(CC1([C@@H](NP(=O)(c2ccccc2)c2ccccc2)[C@H]2C[C@@H]2CCCC)CC1)c1cccc(OC)c1	0.0445	-1.65 (inactive)	0.496 (inactive)	0.0109 (inactive)	0.276 (inactive)	0.566	0.0227	-0.547	-0.302	-0.836
COC(=O)[C@@]1(Cc2ccc(F)cc2)[C@H]2c3cc(C(=O)N(C)C)n(Cc4ccsc4Br)c3C[C@H]2CN1C(=O)c1ccccc1	2.41	-1.49 (inactive)	0.00128 (inactive)	1.73 (inactive)	-0.0932 (inactive)	1.66	2.03	-0.0698	0.39	-0.635
C=CCOC(=O)[C@H]1[C@@H]2C(=O)O[C@@H](c3ccccc3)[C@@H](c3ccccc3)N2[C@@H](c2ccc(OCCOC(=O)[C@H]3C[C@H]4C(=O)NCC(=O)N4[C@H]3c3cccc(OCCO)c3)cc2)[C@]12C(=O)Nc1ccc(I)cc12	0.984	-0.469 (inactive)	-0.282 (inactive)	0.423 (inactive)	-0.142 (inactive)	0.0708	0.434	0.418	0.83	1.94
